Measured values published in PubChem BioAssay (NCATS).
Records with an inconclusive call do not appear.

Assay: qHTS Assay for Lipid Storage Modulators (AID 1519)
Settings: Drosophila S3 cells, BODIPY lipid droplet/cell ratio, laser cytometry; measured here: lipid channel max response; cells loaded with oleic acid
Method in brief: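 Cells seeded at 5,000 per well were treated with compounds over a concentration series and loaded with oleic acid (400 uM, as added). Lipid droplet fluorescence (488 nm excitation, 500-530 nm channel) was read by laser-scanning cytometry and normalized to 20 uM Triacsin C.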

Compound | max response
N#Cc1cccc(-c2nc3cnc(N4CCOCC4)nc3n(C3CC3)c2=O)c1 | 13.2%
CCNc1ncc2nc(-c3cc(F)cc(F)c3)c(=O)n(C)c2n1 | -3.55%
CC(=O)NCCNc1ccnc(-c2ccccc2C(F)(F)F)n1 | 14.6%
CCNc1ncc2nc(-c3cc(F)cc(F)c3)c(=O)n(C[C@H]3CCCO3)c2n1 | 19%
COc1cccc(-c2cncnc2N(C)Cc2ccco2)c1 | 41.1%
COc1ccccc1-c1ccc2ncnc(NC3CCNCC3)c2c1 | 12.3%
O=c1cnc2cnc(N3CCOCC3)nc2n1C1CC1 | 8.8%
CCNc1ncc2nc(C)c(=O)n(-c3ccc(OC)cc3)c2n1 | 15%
CCNc1ncc2nc(C)c(=O)n(Cc3cccs3)c2n1 | -5.88%
Cn1c(=O)c(-c2cccs2)nc2cncnc21 | 19.2%
CN(C)c1ncc2ncc(=O)n(C3CC3)c2n1 | 22.4%
CCNc1ncc2nc(C)c(=O)n(Cc3ccc(F)cc3)c2n1 | 24.2%
CN(C)C(=O)c1ccc(-c2nc(NC3CCNCC3)c3ccccc3n2)cc1 | 18.3%
COc1ccccc1CNc1ncncc1-c1cccnc1 | 13.8%
COc1cccc(Nc2ncc3nc(C)c(=O)n(C)c3n2)c1 | 2.52%
Cc1cnc(CNc2ncncc2-c2cccc(C#N)c2)cn1 | 25.3%
Cc1nc2cnc(Nc3ccccc3)nc2n(C2CC2)c1=O | -28.8%
CCNc1ncc2nc(C)c(=O)n(C3CC3)c2n1 | 4.64%
CCNc1ncc2nc(-c3cn(C)c4ccccc34)c(=O)n(-c3ccc(OC)cc3)c2n1 | 23%
CN(C)C(=O)c1ccc(-c2cncnc2N2CCNCC2)cc1 | 20.2%
